Our source for the inhibition values is PubChem BioAssay AID2071 (Sanford-Burnham Center for Chemical Genomics, 2009).

A short description of this assay: NALP1 inflammasome inhibitors in reconstituted yeast, colorimetric, S. cerevisiae, triplicate retest (AID 2071). The note with it: S. cerevisiae NALP1/ASC/caspase-1 growth, X-gal OD620, 72 h, stronger effect = higher value.

Hit rate of the full screen: of about 280,000 compounds, about 1,700 (0.61%) were called active. No stated cut-off is given here; in the data, active means inhibition mostly above about 24% (no sharp cut-off); inactive means mostly below about 32%. What follows is part of a selection rich in actives, with near analogues and random picks from the rest.

As usually defined, the inhibition is the change of the read-out against control, counted positive when it falls. On to `CCc1noc(C)c1C(=O)N1CCCC(N2CCN(c3ccc(F)cc3)CC2)C1` (stereo not drawn), for which, under “at 10 µM unless noted”, the inhibition was 15% (inactive). Still for that read-out and setting: in the case of `CCOc1ccc(-n2c(SCC(N)=O)nnc2-c2ccco2)cc1` it was 7.9% (inactive). Consider `Oc1c(Cl)cc(Cl)c(Cl)c1Cc1c(O)c(Cl)cc(Cl)c1Cl`, for which the inhibition reads like this: (at 10 µM) 121% (active); (triplicate retest, at 20 µM) 100%.

For the compound `Cc1cc(S(=O)(=O)NCC(C)C)ccc1OCC(=O)NC1CC1`, for the setting “at 10 µM unless noted”, the inhibition was 13.3% (inactive). `COc1ccc(NC(=O)C2CCN(S(=O)(=O)c3ccc4[nH]c(=O)oc4c3)CC2)c(OC)c1`: under “at 10 µM unless noted”, the inhibition was -45% (inactive).

For `Cn1c(=O)oc2cc(S(=O)(=O)N3CCC(C(=O)Nc4ccc(OC(F)(F)F)cc4)CC3)ccc21`, under “at 10 µM unless noted”, the inhibition is 22.5% (active). The same measure, in the same setting: in the case of `Cc1ccc2nc(NC(=O)C3CCN(S(=O)(=O)c4ccc5c(c4)oc(=O)n5C)CC3)sc2c1` it was 0.1% (inactive); in that of `COCCCNC(=S)N(CCN(C)C)Cc1cc2cc3c(cc2[nH]c1=O)OCCO3`, 8.7% (inactive). Same read-out and setting: in the case of `COc1ccc(C(=O)Nc2ccnn2C2CCN(Cc3ccncc3)CC2)cc1` it was 14.9% (inactive); in that of `COc1cc2[nH]c(=O)n(Cc3ccc(C(=O)NC4CCN(Cc5ccccc5)CC4)cc3)c(=O)c2cc1OC`, 36.6% (active).

For the compound `COc1cc(C(=O)NC2CCN(Cc3ccccc3)CC2)cc(Cl)c1OC(C)C`, the inhibition (at 10 µM unless noted) is 19.9% (inactive).

On to `COc1cc2[nH]c(=O)n(CCC(=O)NC3CCN(Cc4ccccc4)CC3)c(=O)c2cc1OC`, for which, for the setting “at 10 µM unless noted”, the inhibition was 15.6% (inactive).

As to `O=C(N/N=C\C1CC=CCC1)c1ccc(Br)o1` (stereo not drawn), the inhibition (at 10 µM unless noted) is 11.4% (inactive). On the same count and under the same terms, in the case of `CCCn1c(C2CCCN2c2nc(-c3ccc(OC)cc3)cs2)nc2ccccc21` (stereo not drawn) it was 21.7% (inactive).

In the case of `Oc1ccc(N=Nc2nccs2)c(O)c1`, the inhibition (at 10 µM unless noted) was 8.1% (inactive). Same read-out and setting: in the case of `Oc1ccc(N=Cc2c(O)ccc3ccccc23)cc1` it was -1.8% (inactive); in that of `Oc1ccc2ccccc2c1N=Nc1nccs1`, 59.8% (active).

Consider `O=C(NCCNc1ccc([N+](=O)[O-])cc1Cl)c1ccccc1F`, for which, where the note is “at 10 µM unless noted”, the inhibition is 29.5% (inactive). In the case of `COc1ccccc1C1=Nc2cccc3cccc(c23)N1`, the inhibition (at 10 µM unless noted) is 9.5% (inactive). Still for that read-out and setting: in the case of `Fc1ccccc1N=C1Nc2cccc3cccc1c23` it was -0.1% (inactive); in that of `c1ccc(C2=Nc3cccc4cccc(c34)N2)cc1`, 47.7% (active). Regarding `O=C(c1noc2c1CCCC2)N1CCc2ccccc2C1`, the inhibition (at 10 µM unless noted) is 3.2% (inactive).

As for `COc1ccc(N2CCN(C(=O)c3ccccc3NC(=O)C3=C(C)OCCS3)CC2)cc1`, the inhibition (at 10 µM unless noted) is 13.7% (inactive). Same read-out and setting: as for `COc1cc(-c2c(-c3ccc4c(c3)OCO4)noc2C)ccc1F`, the figure is 3.9% (inactive); as for `C=CCNC(=S)N1CCc2[nH]c3ccccc3c2C1`, 36.9% (active). Still for that read-out and setting: in the case of `Fc1ccc(NC(=S)N2CCc3[nH]c4ccccc4c3C2)cc1` it was -2.7% (inactive). On the same count and under the same terms, as for `CCCC(=O)N1CCc2[nH]c3ccccc3c2C1`, the figure is 12.2% (inactive).
